# Assay outcomes from PubChem BioAssay.
# Sampled rows, rich in hits. Any-hit rate of the full collection: about 1.5%.
# rTrxR1 inhibitor: qHTS Assay for Inhibitors of Mammalian Selenoprotein Thioredoxin Reductase 1 (TrxR1): qHTS; Thioredoxin reductase 1, cytoplasmic (Rattus norvegicus), O89049; recombinant rTrxR1, NADPH fluorescence consumption, selenite substrate; Potency, µM (highest dose often 114 µM), usual class: inhibitors; 1% of 390,000 active; AID 588453, 2011; also: nearly all actives have a fitted effect of over 65% in size
#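 Rat TrxR1 (90 nM in the dispensed reagent) was pre-reduced with 400 uM NADPH for 5 min at room temperature, then incubated with compound for 15 min. After 400 uM selenite was added, NADPH fluorescence (Ex 340/Em 450 nm) was followed for 8 min.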
# GALK inh: qHTS Assay for Inhibitors of Human Galactokinase (GALK). P51570. Purified GALK, Kinase-Glo residual ATP luminescence. Potency, µM (doses to about 57.5 µM), usual class: inhibitors. 0.007% of 270,000 active
#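 Human GALK (5 nM) with 35 uM ATP and 100 uM galactose in 20 mM HEPES pH 8.0, 5 mM MgCl2, 60 mM NaCl, 1 mM DTT, 0.01% BSA. After 1 h at room temperature, leftover ATP was read by Kinase-Glo Plus luminescence.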
# TrxR1 substrate: qHTS Assay for Substrates of Mammalian Selenoprotein Thioredoxin Reductase 1 (TrxR1): qHTS; 0.01% of 390,000 active; Thioredoxin reductase 1, cytoplasmic (Rattus norvegicus), O89049; AID 588456, 2011; purified TrxR1 substrate turnover, NADPH consumption readout; Potency, µM (series often up to 114 µM); also: nearly all actives have a fitted effect of over 50% in size
#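 Rat TrxR1, dispensed at 90 nM, was prereduced with 400 uM NADPH (final) for 5 min at ~22 deg C, then incubated with compound 15 min before 400 uM selenite. A first-read NADPH fluorescence drop versus no-compound background flagged substrates.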
# Coupling enz: qHTS Assay for Inhibitors of Fructose-1,6-bisphosphate Aldolase from Giardia Lamblia: Coupling assay counterscreen; coupling enzyme system counterscreen, AmpLite Red fluorescence; activity change, negative = inhibition, % at 58.2 µM, hits read low; 0.67% of 290,000 active; AID 2472, 2010; in the data active = activity change below about -30%
#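 Final compound at 57.5 uM, incubated 10 min at RT with coupling enzyme reagent (glyceraldehyde-3-phosphate), then 20 min with substrate and AmpLite Red detection. Fluorescence read at 525/598 nm; tests interference with the coupling assay, not aldolase inhibition.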
# PI4K2A block: qHTS for small molecular inhibitors of PI4K2A | Phosphatidylinositol 4-kinase type 2-alpha (Homo sapiens), Q9BTU6 | purified PI4K2A, ADP-Glo luminescence, 1 h; active compounds read low | activity change, negative = inhibition, % at 76.9 µM | 0.13% of 420,000 active | AID 1346378, 2018; in the data active = activity change below about -50%; inconclusive = mostly about -30% to -49%
# Target sequence (Q9BTU6 whole entry, looked up): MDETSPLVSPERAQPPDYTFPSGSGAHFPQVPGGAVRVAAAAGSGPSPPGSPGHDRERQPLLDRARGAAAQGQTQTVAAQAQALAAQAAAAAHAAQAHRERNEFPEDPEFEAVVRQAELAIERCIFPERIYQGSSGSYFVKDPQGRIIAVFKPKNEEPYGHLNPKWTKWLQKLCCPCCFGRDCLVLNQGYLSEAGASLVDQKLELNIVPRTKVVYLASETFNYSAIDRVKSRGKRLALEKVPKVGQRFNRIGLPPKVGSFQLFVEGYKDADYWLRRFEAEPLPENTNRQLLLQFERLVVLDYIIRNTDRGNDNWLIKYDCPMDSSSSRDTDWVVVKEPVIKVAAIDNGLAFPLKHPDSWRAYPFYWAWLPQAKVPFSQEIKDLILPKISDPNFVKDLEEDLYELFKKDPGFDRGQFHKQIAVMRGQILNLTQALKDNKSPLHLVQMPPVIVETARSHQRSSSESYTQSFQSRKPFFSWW
#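 In this quantitative HTS, ADP production by PI4K2A was quantified luminescently after 1 h at ambient temperature; 100 microM adenosine served as plate-quality control.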
# Giardia kill: Small Molecules that selectively kill Giardia lamblia: qHTS; activity change, % at 7.66 µM, hits read low; 0.15% of 340,000 active; Giardia lamblia trophozoite viability; in the data active = activity change below about -80%; inconclusive = between about -30% and that limit;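 also: parasites exposed to compound for two days anaerobically before the ATP read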
#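 Each well holds 100 Giardia trophozoites and compound. After two days (48 hrs) at 37 deg C in anaerobic conditions, ATP is quantified by luminescence.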
# A number is an active result; . = inactive; ? = inconclusive; / = not tested or not shown; [ ] = another dose, or the depositor's remark. Unless noted, calls follow the shape of the dose curve; as a rule, active = well fitted curve in the direction sought with a large enough effect; inconclusive = small, poorly fitted or top-dose-only effect, or another doubt; inactive = no such curve, though single readings can be large; an effect the other way counts as inactive or inconclusive.
SMILES,rTrxR1 inhibitor,GALK inh,TrxR1 substrate,Coupling enz,PI4K2A block,Giardia kill
Nc1nc(=O)n([C@@H]2O[C@H](CO)[C@@H](O)[C@@H]2F)cc1I,/,/,/,/,.,/
O=S(=O)(c1ccc2nc(-c3ccco3)c(-c3ccco3)nc2c1)N1CCOCC1,4µM,.,.,-45,-55,.
CS(=O)(=O)c1ccc(C(=O)OCC(=O)NC2CCS(=O)(=O)C2)cc1[N+](=O)[O-] (centres undefined),7.9µM,.,.,.,.,.
CC(=O)N(C1=C(N)C(=O)c2ccccc2C1=O)C(C)C,79µM,.,.,-43,.,.
CC12C=CC3(CN(Cc4ccccc4)C(=O)C3C1C(=O)NCc1ccco1)O2 (centres undefined),56µM,.,.,.,.,.
COc1ccc2[nH]c(=O)c(CN(Cc3nnnn3Cc3ccco3)C3CCCCC3)cc2c1,18µM,.,.,.,.,.
COc1cc(/C=C/c2cncc(/C=C/c3cc(OC)c(OC)c(OC)c3)c2)cc(OC)c1OC,.,/,.,/,/,/
COc1ccc(N2CCN(C(=O)c3nc(SC)ncc3Cl)CC2)cc1,.,/,.,/,.,/
CCN1C(=NCc2cccc(Cl)c2)N[C@@H](c2cccc(C(F)(F)F)c2)C(C(=O)OC)=C1C,.,/,.,/,/,/
Cc1c(Cl)cccc1NC(=O)c1ccc2c(c1)CCN2S(=O)(=O)c1ccccc1,.,/,.,/,.,/
CCOC(=O)N1CCN(C(=O)Nc2sc3nc4n(c(=O)c3c2C)CCC(C)CC4)CC1 (centres undefined),28µM,.,.,.,.,.
Cc1cc(/C=C2\C=Cc3ccccc32)cc(C)c1[N+](=O)[O-],20µM,/,.,/,/,/
C[C@H]1C[C@H]2[C@@H]3CCC4=CC(=O)C=C[C@]4(C)[C@H]3C(=O)C[C@]2(C)[C@@]1(O)C(=O)CO,/,/,/,/,.,/
COc1ccc(OC)c(NC(=O)Cn2cnc3sc(C)c(S(=O)(=O)N4CCN(c5ccccc5OC)CC4)c3c2=O)c1,.,/,.,/,.,/
Cc1ccc2sc(N3CCN(C(=O)c4ccc([N+](=O)[O-])o4)CC3)nc2c1C,.,/,.,/,.,.
O=[N+]([O-])c1ccc(O)c2ncccc12,?,.,?,-35,.,.
CCCNC1=C(N(C(C)=O)c2cccc(F)c2)C(=O)c2ccccc2C1=O,.,.,.,-49,.,.
N#CC1=C(N)SC(N)=C(C#N)C1c1ccnc2ccccc12,32µM,.,.,.,.,.
O=C(NCCCO)Nc1ccc2nc(-c3ccco3)c(-c3ccco3)nc2c1,/,.,/,-43,/,/
COc1ccccc1NC(=O)CN1C(=O)CC(c2ccc(C)c(C)c2)=Nc2ccccc21,.,/,.,/,.,/
CCOc1ccc(-c2cccc(NS(=O)(=O)c3c(C)cc(C)cc3C)c2)nn1,.,/,.,/,.,/
NC(=O)CC[C@@H]1NC(=O)[C@H](Cc2ccccc2)NC(=O)[C@H](Cc2ccc(O)cc2)NC(=O)CCSSC[C@@H](C(=O)N2CCC[C@H]2C(=O)N[C@@H](CCCN=C(N)N)C(=O)NCC(N)=O)NC(=O)[C@H](CC(N)=O)NC1=O,/,/,/,/,.,/
Cc1nn(-c2ccccn2)c2c1-c1nc(N)ncc1CC2,.,.,.,-47,.,.
CCCCC(=O)Nc1ccc(C2C(=O)c3ccccc3C2=O)cc1,.,/,.,/,.,?
Cc1ccccc1NC(NC(=O)OCCn1c([N+](=O)[O-])cnc1C)C(Cl)(Cl)Cl (centres undefined),.,.,.,.,.,-82
SMILES,rTrxR1 inhibitor,GALK inh,TrxR1 substrate,Coupling enz,PI4K2A block,Giardia kill
COc1ccc(/C=C/c2cnc3ccccc3n2)cc1OC,.,/,.,/,/,/
CCCCN(CC)c1nc(N)c2c(N)nc(OCC)cc2c1C#N,.,.,.,-48,.,.
COc1ccccc1N1CCN(CCCC(=O)c2ccc(F)cc2)CC1,.,.,.,.,.,.
CCOc1cc(C2Nc3cccc4cccc(c34)N2)ccc1O,25µM,.,.,.,?,.
O=C1c2ccccc2C(=O)C1c1ccnc2ccccc12,.,.,.,.,.,?
O=C(Cc1ccccc1)Nc1cccc(N2C(=O)C=CC2=O)c1,3.5µM,.,.,.,.,.
COc1ccc(N=Cc2nc(-c3ccccc3)oc2OC(=O)c2ccccc2)cc1,?,.,.,.,.,.
C=CC1=CCN(S(=O)C(C)(C)C)[C@@H]1CCO (some centres undefined),50.1µM,/,.,/,.,.
O=C(Nc1cccc(-c2nc3ccccc3s2)c1)c1ccc2c(c1)OCO2,.,.,.,/,.,.
COc1ccc(NC(=O)CCS(=O)(=O)c2nc(-c3cccs3)cc(C(F)(F)F)n2)cc1OC,25µM,/,.[2.29 µM],/,.,/
O=C1N/C(=C/c2ccc(N3CCOCC3)o2)C(=O)N1c1cccc(Cl)c1,3.16µM,.,.,.,.,.
CCNc1ccccc1CP(=O)(c1ccccc1)c1ccccc1O (centres undefined),50µM,.,.,-58,.,.
Cc1ncc([N+](=O)[O-])n1CCOC(=O)NC(NCc1cccnc1)C(Cl)(Cl)Cl (centres undefined),.,.,.,.,.,-92
CSc1ccc(/C=C2\C=Cc3cc([N+](=O)[O-])ccc32)cc1,?,/,.,/,/,/
CN1C(CSCC(F)(F)F)Nc2cc(Cl)c(S(N)(=O)=O)cc2S1(=O)=O (centres undefined),/,/,/,/,.,/
O=C1CC(N2CCC(Cc3ccccc3)CC2)C(=O)N1CCc1ccccc1 (centres undefined),31.6µM,.,.,.,.,.
Cc1cc(=O)[nH]c(N/N=C2/CCCC/C2=C\c2ccccc2)n1,39.8µM,.,.,.,.,.
Cc1ccc2cc(CCl)c(Cl)nc2c1,45µM,.,.,.,.,.
CCc1ccc(CNc2ccc3c(c2)ncn3CC)cc1,.,/,.,.,.,.
COc1ccc(OCC#CCN2CC(C)OC(C)C2)cc1 (centres undefined),16µM,.,.,.,.,.
O=c1[nH]c2cc3c(cc2cc1C(c1nnnn1CC1CCCO1)N1CCCCCC1)OCO3 (centres undefined),/,.,/,.,/,/
CCCN1C(=O)S/C(=C\c2ccc(N3CCOCC3)o2)C1=O,7.9µM,.,.,-50,.,.
Cc1nc(N2CCN(C)CC2)c2sc(=S)n(-c3ccccc3)c2n1,.,.,.,.,.,.
COc1ccccc1CN1CC(C(=O)NCCc2ccc(C)o2)CCC1=O (centres undefined),50µM,.,.,/,.,.
COC(=O)C1=C(C)NC(=O)/C1=C\N(C)C,16µM,.,.,.,.,.
CC(C)(C)c1ccc(S(=O)(=O)N2CCCC2C(=O)N2CCc3ccccc3C2)cc1 (centres undefined),/,/,/,/,.,/
Cc1cc(C)c2nc(N3CCCN(C(=O)c4ccco4)CC3)c(C#N)cc2c1,10µM,.,.,-39,.,.
Cn1c(/C(C#N)=C/c2ccc(C(F)(F)F)cc2)nc2ccccc21,.,/,.,/,.,/
O=C(C[n+]1ccccc1Br)c1ccc(-c2ccccc2)cc1,?,/,.,/,/,/
COc1cccc(NC(=O)c2nc(S(C)(=O)=O)ncc2Cl)c1,8.9µM,.,.,.,.,.
